From PubChem BioAssay (EPA / NIEHS)
Activity calls are given as the source filed them. The calls were made as follows: active = hit-call score of the fitted dose curve at least 0.9, where 1 is the maximum; inactive = score below 0.9.

read-out: Tumor necrosis factor (Homo sapiens) (UniProt P01375); test: BSK_LPS_TNFa: BioMAP Diversity Plus: LPS Assay for Tumour Necrosis Factor alpha (TNFa) Biomarker Activity (AID 2283085); conditions: primary human HUVEC with PBMC; actives raise or lower the signal
Protocol: BSK_LPS is a cell-based, multiplexed-readout assay that uses umbilical vein endothelium and peripheral blood mononuclear cells, a human vascular primary cell co-culture, with measurements taken at 24 hours after chemical dosing in a 96-well plate.BSK_LPS_TNFa is an assay component measured in the BSK_LPS assay. It measures TNF-a antibody related to regulation of gene expression using ELISA technology.Data from the assay component BSK_LPS_TNFa was analyzed into 1 assay endpoint. This assay endpoint, BSK_LPS_TNFa, was analyzed with bidirectional fitting relative to DMSO as the negative control and baseline of activity. Using a type of binding reporter, gain or loss-of-signal activity can be used to understand changes in the signaling as they relate to the gene TNF. Furthermore, this assay endpoint can be referred to as a primary readout, because this assay has produced multiple assay endpoints where this one serves a signaling function. To generalize the intended target to other relatable targets, this assay endpoint is annotated to the cytokine intended target family, where the subfamily is inflammatory factor.
The levels of cell surface (or secreted, indicated by the prefix "s") biomarker endpoints were measured by ELISA. Overt cytotoxicity to cells in confluent adherent cultures (all systems other than the BT system) was assessed by measuring total protein levels using sulforhodamine B (SRB) staining in parallel cultures at the time of biomarker measurements, indicated as SRB endpoints. For proliferation assays for adherent cell types, individual cell types are cultured at sub-confluence and relative cell numbers quantified by SRB staining at time points optimized for each system (48 h: 3C and CASM3C systems; 72 h: BT and HDF3CGF systems; 96 h: SAg system). SRB was performed by staining cells with 0.1% SRB after fixation with 10% TCA and reading wells at 560 nm.Viability and proliferation of PBMC (T cells) was quantified by Alamar Blue reduction for the SAg and BT systems. For PBMC viability (referred to as PBMC Cytotoxicity within the assay endpoint names), cells were plated (75,000/well in a 96-well plate) and then chemical samples added for 1 h before addition of activators, SEB and TSST-1 (20 ng/mL final concentration each). Cells were incubated for 90 h. Then, Alamar Blue (20 uL/well) (Invitrogen, Cat DAL1100) was added for 6 h, and the plates were read with a fluorescence microplate reader at 546/580 nm (excitation/emission). For PBMC proliferation, cells were plated and activated as above but incubated for only 16 h prior to addition of Alamar Blue. Plates were read after 6 h.

Tumor necrosis factor (Homo sapiens), sequence (P01375 whole entry, looked up): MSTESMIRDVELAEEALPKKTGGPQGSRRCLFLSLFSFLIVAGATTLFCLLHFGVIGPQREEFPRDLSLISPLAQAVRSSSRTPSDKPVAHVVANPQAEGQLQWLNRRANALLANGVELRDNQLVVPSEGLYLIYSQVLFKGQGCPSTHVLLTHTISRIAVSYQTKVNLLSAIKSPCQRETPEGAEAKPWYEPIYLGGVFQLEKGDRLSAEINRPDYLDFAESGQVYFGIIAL

SMILES	outcome	AC50
CCCCCC(=O)O	inactive	
CCOC(=O)C(C)(C)Oc1ccc(Cl)cc1	inactive	
CC1(C)NC(=O)NC1=O	inactive	
CN[C@H]1CC[C@@H](c2ccc(Cl)c(Cl)c2)c2ccc(S(N)(=O)=O)cc21		23.3 µM (active)
COc1ccc(C)cc1N	inactive	
O=c1[nH]cc(F)c(=O)[nH]1	inactive	
CCNc1cccc(C)c1	inactive	
Cc1ccccc1Cl	inactive	
Cc1cc(NC(=O)C(=O)O)cc(C)c1Oc1ccc(O)c2c1CCC2		0.844 µM (active)
CC(=O)Oc1ccccc1C(=O)O	inactive	
CNCc1cc(F)ccc1Oc1ccc(Cl)c(Cl)c1		0.461 µM (active)
c1cc(-c2ccncc2)ccn1	inactive	
C[Si]1(C)O[Si](C)(C)O[Si](C)(C)O[Si](C)(C)O1	inactive	
Cc1nc(C)nc(N2C[C@@H](C)N(c3ccnc([C@@H](C)O)n3)[C@@H](C)C2)n1	inactive	
O=C(O)Cc1ccccc1Nc1c(Cl)cccc1Cl		20 µM (active)
O=C(N[C@@H](Cc1ccccc1)[C@@H](O)C(=O)N1C[C@@H](O)[C@@H](O)C1)c1cc2cc(Cl)ccc2[nH]1	inactive	
Oc1ccc2c(c1)OC[C@@H](N1CCC(O)(c3ccc(F)cc3)CC1)[C@H]2O	inactive	
Clc1cc(Cl)c(Cl)cc1Cl	inactive	
CC=Cc1ccc(O)c(OC)c1	inactive	
Cc1ccc(C)c(C)c1	inactive	

SMILES	outcome	AC50
CNC(=O)[C@H]1O[C@@H](n2cnc3c(NCc4cc(Cl)ccc4OCc4cc(C)no4)ncnc32)[C@H](O)[C@@H]1N	inactive	
CCCCCCC(=O)OCC	inactive	
COc1ccc(S(=O)(=O)N2C(=O)[C@@](c3ccccc3OC)(N3C[C@H](O)C[C@H]3C(=O)N(C)C)c3cc(Cl)ccc32)c(OC)c1		16.6 µM (active)
CCCCCCOCCO	inactive	
Cc1cccc([N+](=O)[O-])c1C	inactive	
NCCO	inactive	
CCOC(=O)CCC(=O)OCC	inactive	
COc1cc(C=O)ccc1O	inactive	
NS(=O)(=O)c1cc2c(cc1Cl)NCNS2(=O)=O	inactive	
Cc1cc(=O)[nH]c(=S)[nH]1	inactive	
C[C@]12C=CC(=O)C=C1CC[C@@H]1[C@@H]2C(=O)C[C@@]2(C)[C@H]1CC[C@]2(O)C(=O)CO	inactive	
O=c1c(O)c(-c2ccc(O)c(O)c2)oc2cc(O)cc(O)c12	inactive	
NC(=O)Cn1c(=O)cc(CCN2CCN(c3nccc4sccc34)CC2)c2ccc(F)cc21	inactive	
CCCCCCCCCCC	inactive	
CCCCc1ccc2c(n1)[C@@H](c1ccc(OC)cc1C[C@H](C)C(=O)O)[C@H](C(=O)O)[C@H]2c1ccc2c(c1)OCO2	inactive	
CC(C)(C)c1cc(O)c(C(C)(C)C)cc1O		1.43 µM (active)
CC(=O)OCCOCCOCCOC(C)=O	inactive	
Cc1cccc(C)c1O	inactive	
C1CCC(SSC2CCCCC2)CC1		32.5 µM (active)
O=[N+]([O-])C(CO)(CO)CO	inactive	
